Compound activity as filed in PubChem BioAssay.
This is a sample that favours compounds with a hit; in the whole collection about 2.4% have one here.
WRN helicase inh: qHTS for Inhibitors of WRN Helicase. WRN helicase unwinding, fluorescent forked duplex, kinetic. Potency, µM (series often up to 114 µM), without a hit: top-dose activity change, negative = inhibition, usual class: inhibitors. actives 0.46% (n = 360,000). AID 651768, 2012; further: potency means the concentration at half of the fitted maximal effect; on the % scale 0 is the no-effect control and ±100 the full control effect; nearly all actives have a fitted effect of over 55% in size
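Primary qHTS, 1536-well format. 20 nM WRN + compound, 15 min RT; start with 100 nM forked fluorophore/quencher duplex, 2 mM ATP (final); kinetic read ex 525/em 598 nm.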
POLK inh: qHTS for Inhibitors of Polymerase Kappa. Potency, µM (doses to about 107 µM), for the others: at the highest dose activity, negative = inhibition, usual class: inhibitors. DNA polymerase kappa (Homo sapiens), Q9UBT6. purified Pol kappa, fluorescent DNA synthesis assay, 10 min. AID 588579, 2011. actives 0.53% (n = 400,000); further: potency means the concentration at half of the fitted maximal effect; on the % scale 0 is the no-effect control and ±100 the full control effect
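First, compounds were pin-transferred onto 10 nM Pol kappa. After 15 min at room temperature, substrate was added to 50 nM final. Fluorescence was then measured kinetically at 0 and 10 min.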
Pol beta inh-1: qHTS Assay for Inhibitors of DNA Polymerase Beta. Pol beta primer extension/strand displacement, fluorescence kinetic. P06746. Potency, µM (top dose mostly 114 µM), for inactives: top-dose activity change, negative = inhibition, usual class: inhibitors. actives 1.3% (n = 340,000); further: potency means the concentration at half of the fitted maximal effect; on the % scale 0 is the no-effect control and ±100 the full control effect
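Kinetic readout of DNA synthesis with strand displacement by Pol beta. Compound and 10 nM enzyme sit 15 min at room temperature; 50 nM substrate starts the reaction, read immediately and at 10 min.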
Pol iota inh: qHTS for Inhibitors of Polymerase Iota; DNA polymerase iota (Homo sapiens), Q9UNA4; Pol iota fluorescent replication assay, 10 min; Potency, µM (highest dose often 115 µM), for the others: at the highest dose activity, negative = inhibition, actives largely listed as inhibitors; actives 1% (n = 390,000); AID 588590, 2011; further: potency means the concentration at half of the fitted maximal effect
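Pol iota at 10 nM preincubated 15 min with compounds at room temperature; reaction started with fluorescent substrate, 50 nM final. Fluorescence read kinetically at 0 and 10 min; buffer-only wells as negative control.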
POLH inh: qHTS for Inhibitors of Polymerase Eta; Potency, µM (series often up to 114 µM), for inactives: at the highest dose activity change, negative = inhibition, actives largely listed as inhibitors; recombinant Pol eta, fluorescent DNA replication assay; actives 1.2% (n = 390,000); DNA polymerase eta (Homo sapiens), Q9Y253; further: potency means the concentration at half of the fitted maximal effect; on the % scale 0 is the no-effect control and ±100 the full control effect
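Pol eta (10 nM) was preincubated with compounds for 15 min at room temperature, after which fluorescent replication substrate (50 nM final) was added to start the reaction. Fluorescence was read kinetically at 0 and 10 min.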
FEN1 inh: qHTS Assay for the Inhibitors of Human Flap endonuclease 1 (FEN1); P39748; Recombinant FEN1 flap cleavage, fluorescence, 15 min; Potency, µM (highest dose often 114 µM), inactives show top-dose activity change, negative = inhibition, hits mostly inhibitors; actives 0.35% (n = 390,000); AID 588795, 2011; further: potency means the concentration at half of the fitted maximal effect; on the % scale 0 is the no-effect control and ±100 the full control effect; nearly all actives have a fitted effect of over 65% in size
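With each library titrated from low to high concentration, compounds met 10 nM FEN1 for 15 min at room temperature before 50 nM substrate was added; readings at 0 and 15 min fed four-parameter Hill curve fits.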
Pol beta inh-2: Inhibitors of DNA Polymerase Beta: Hit validation | shares compounds with Pol beta inh-1 | Pol beta primer extension/strand displacement, fluorescence kinetic | Potency, µM, actives largely listed as inhibitors | actives 87% (n = 250) | AID 540280, 2011; calls by dose curve; further: potency means the concentration at half of the fitted maximal effect
Klenow counter: Inhibitors of DNA Polymerase Beta: Hit Validation in Klenow Fragment Assay. shares compounds with Pol beta inh-1. Klenow exo- polymerase counter-screen, fluorescent DNA substrate. activity change, negative = inhibition, % at 57.1 µM. 250 tested, under 10 active. AID 540300, 2011
HIV RT counter: Inhibitors of DNA Polymerase Beta: Hit Validation in HIV-RT Assay; AID 540301, 2011; 250 tested, under 10 active; shares compounds with Pol beta inh-1; activity % (negative = inhibition, positive = activation), % at 57.1 µM; HIV-1 RT polymerase activity, counter-screen
POLB valid: Inhibitors of DNA Polymerase Beta: Hit Validation in Radiolabeled Extension Assay | inhibition, % at 10 µM | radiolabeled primer extension gel assay, phosphorimager | shares compounds with Pol beta inh-1 | actives 91% (n = 110);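 active means inhibition at 10 µM of 30% or more; inconclusive means no clear call, values can overlap the other calls; inactive means inhibition at 10 µM under 30%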
The depositor's hits bear a star; ? = inconclusive; nt = no result shown; ! = not active in a repeat; [ ] = another dose, or the depositor's remark. Unless noted, the call rests on the fitted dose curve; in most records, active means well fitted curve in the direction sought with a large enough effect; inconclusive means small, poorly fitted or top-dose-only effect, or another doubt; inactive means no such curve, though single readings can be large; an effect the other way counts as inactive or inconclusive.

SMILES	WRN helicase inh	POLK inh	Pol beta inh-1	Pol iota inh	POLH inh	FEN1 inh	others
COc1ccc(-c2csc(NC(=O)c3ccccc3F)n2)cc1	-7%	-18%	-5%	5%	-17%	-7%
O=c1oc(-c2ccccc2)nc2sc3c(c12)CCC3	-16%[11.6 µM]	79µM*	11µM*	?	?	4%
COc1ccccc1/C=c1\sc2nc(-c3ccccc3OC)nn2c1=O	-5%	-8%	3%	-5%	-2%	0%
O=C(COC(=O)CNC(=O)c1ccccc1)Nc1ccccc1Cl	-8%	-22%	7%	17%	-1%	-2%
COc1ccc(-c2cnc3c(NC(C)=O)cc(-c4cccc(C(=O)NCCN(C)C)c4)cn23)cc1OC	25µM*	nt	nt	nt	nt	nt
C/C(O)=C1\C(=O)[C@@H]2[C@H]3c4c[nH]c5cccc(c45)C[C@H]3C(C)(C)N2C1=O	nt	-5%[19.4 µM]	nt	nt	nt	nt
COc1ccc(C(=O)n2nc(-c3ccco3)nc2SC)cc1OC	?	-10%	?	32µM*	?	1%
Cc1cccc(-n2c3nc(=O)[nH]c(=O)c-3cc3c(Cl)cccc32)c1C	nt	-14%	-8%	-14%	-11%	-2%
Cc1ccn2c(=O)nc(SCC(=O)OCc3ccccc3)nc2c1	-27%	?	nt	45µM*	50µM*	-1%
COc1ccc(C(=O)COC(=O)c2cc(C)no2)c(OC)c1	-16%	-41%	nt	50µM*	?	-9%
O=C(Nc1ccc2nn(-c3ccccc3)nc2c1)c1ccc(Br)o1	-32%	?	20µM*	?	79µM*	-4%	Pol beta inh-2=20*;Klenow counter=-18;HIV RT counter=12
CCOc1ccc(CCNC(=O)Cn2ncc3c(=O)oc4ccc(C)cc4c32)cc1	nt	0%	26%	26%	-13%	1%
CC(C)c1ccc(NC(=O)C2C3C=CC(CC3)C2C(=O)O)cc1 (stereo unspecified)	-32%	-16%	nt	185%	-3%	1%
COc1ccc(CNc2ccnc(-c3ccc(N(C)C)cc3)n2)c(OC)c1	nt	-5%[60.1 µM]	nt	nt	nt	nt
Clc1nc(-c2ccccc2)c2ccccc2n1	16%	1%	10%	46%	-1%	6%
Cc1c(NS(=O)(=O)c2cccc(C(=O)O)c2)c(=O)n(-c2ccccc2)n1C	8%	-1%	73%	50µM*!	-9%	-5%
O=C(Nc1nnc(SCc2c(Cl)cccc2Cl)s1)C1CC(=O)N(c2ccc3c(c2)OCCO3)C1 (stereo unspecified)	-19%[57.1 µM]	?	7.1µM*	16µM*	?	0%	Pol beta inh-2=?;Klenow counter=-23;HIV RT counter=4
O=c1cc(-c2ccccc2)oc2c(O)c(O)ccc12	nt	8.9µM*	nt	nt	nt	nt
C=CCn1c(SCc2cc(=O)n3ccsc3n2)nnc1C1CCCCC1	4%[11.6 µM]	?	20µM*	25µM*	79µM*	-9%	Pol beta inh-2=?;Klenow counter=-22;HIV RT counter=24;POLB valid=87*
Nc1c2c(=O)[nH]c(O)cc2nn1-c1ccccc1	-2%[11.6 µM]	?	nt	8.9µM*	50µM*	?
O=C(COC(=O)c1ccc(S(=O)(=O)Nc2ccccc2)cc1)NCc1ccco1	-23%	-21%	?	1%	7%	-2%
CCOC(=O)c1ccc2[nH]c3c(c2c1)CCCC3	-4%	-13%	0%	19%	-5%	-2%
O=C1/C(=C\c2ccco2)SC(=S)N1Cc1ccccc1	-15%	-11%	?	-2%	?	-4%
Cc1ccc(CNC(=O)COC(=O)c2ccccc2OCC(=O)Nc2ccc(Br)cc2)cc1	nt	8%	nt	5%	nt	2%
COc1cccc2cc(C(=O)NCc3ccco3)c(=Nc3ccc(C(=O)O)cc3)oc12	-9%[57.1 µM]	0%	-8%	8%	89µM*	?
SMILES	WRN helicase inh	POLK inh	Pol beta inh-1	Pol iota inh	POLH inh	FEN1 inh	others
O=C(OCc1cc(=O)n2c(n1)sc1ccccc12)c1ccc2c(=O)n3c(nc2c1)CCC3	-6%[11.6 µM]	?	10µM*	?	?	7%	Pol beta inh-2=13*;Klenow counter=-17;HIV RT counter=27
CCOc1ccc(C(=O)/C=C/Nc2ccc(S(=O)(=O)Nc3cc(C)nc(C)n3)cc2)cc1	-18%[57.1 µM]	-32%	8.9µM*	40µM*	?	-17%	Pol beta inh-2=35*;Klenow counter=-36;HIV RT counter=1;POLB valid=69*
COc1cccc(CNC(=O)CCCn2ncn3c(cc4occc43)c2=O)c1OC	nt	-26%	-5%	53%	-7%	5%
N#Cc1c(=O)c2nc(NCCCO)ncc2n2c(=O)c3ccccc3[nH]c12	?	-30%	11µM*	22µM*	40µM*	?	Pol beta inh-2=?;Klenow counter=-38;HIV RT counter=-1;POLB valid=40*
CCCCNc1ccc(/C=C2\C=Cc3ccccc32)cc1	nt	-9%	nt	24%	nt	-1%
COc1cccc(NC(=O)CSc2nnc(CNC(=O)c3ccco3)n2C)c1	0%	6%	nt	73%	-10%	4%
O=C(Cn1cnc2sc(-c3ccccc3)cc2c1=O)NCc1ccco1	56µM*	32µM*	7.9µM*	10µM*	7.1µM*	?	Pol beta inh-2=7.1*;Klenow counter=-10;HIV RT counter=18
O=C(Nc1cccc(S(=O)(=O)NC2=NCCCCC2)c1)c1cc(-c2ccco2)nc2ccccc12	?	79µM*	7.9µM*	14µM*	?	-11%	Pol beta inh-2=11*;Klenow counter=-22;HIV RT counter=25
O=C(COC(=O)c1ccccc1Oc1ccccc1)NCc1ccco1	?	79µM*	20µM*	?	14µM*	?	Pol beta inh-2=35*;Klenow counter=-4;HIV RT counter=?
Cc1cc(SCC(=O)c2ccc(O)c(O)c2)nc2ccccc12	?	50µM*	14µM*	40µM*	11µM*	-18%	Pol beta inh-2=11*;Klenow counter=-20;HIV RT counter=?
Cc1ccc(S(=O)(=O)Nc2nc3n(n2)C(c2ccc(F)cc2)C=C(c2ccccc2)N3)cc1 (stereo unspecified)	nt	3%	2%	25%	?	-1%
CCc1ccc(C2CC(=O)N3CN(c4ccccc4)CSC3=C2C#N)cc1 (stereo unspecified)	-22%[57.1 µM]	-18%	40µM*	?	-3%	?
